{
  "source": "PubChem BioAssay AID2283134",
  "about": "(EPA ToxCast)",
  "note": "Inconclusive results are not listed. Activity calls are given as the source filed them. The calls were made as follows: active = hit-call score of the fitted dose curve at least 0.9, where 1 is the maximum; inconclusive = response in the unintended direction; inactive = score below 0.9.",
  "data": [
    {"molecular_target": "human Checkpoint Kinase 1 (CHK1), CHEK1 (gene 1111) (UniProt O14757)", "sequence (O14757 whole entry, looked up)": "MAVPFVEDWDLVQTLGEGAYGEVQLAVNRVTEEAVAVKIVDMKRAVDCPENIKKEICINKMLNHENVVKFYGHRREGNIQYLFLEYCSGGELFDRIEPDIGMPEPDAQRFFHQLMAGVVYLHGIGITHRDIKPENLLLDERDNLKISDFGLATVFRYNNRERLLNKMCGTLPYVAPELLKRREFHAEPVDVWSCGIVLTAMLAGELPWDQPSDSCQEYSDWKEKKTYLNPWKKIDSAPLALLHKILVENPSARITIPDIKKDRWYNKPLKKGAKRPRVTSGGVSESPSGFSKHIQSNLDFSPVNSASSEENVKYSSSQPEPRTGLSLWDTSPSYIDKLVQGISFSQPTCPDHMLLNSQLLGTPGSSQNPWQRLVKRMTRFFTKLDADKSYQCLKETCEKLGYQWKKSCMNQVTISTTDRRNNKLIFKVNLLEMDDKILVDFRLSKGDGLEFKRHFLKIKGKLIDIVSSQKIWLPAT", "test": "NVS_ENZ_hCHK1: NovaScreen (NVS) Enzymatic Assay for human Checkpoint Kinase 1 (CHK1)", "experimental": "NVS_ENZ_hCHK1 is a biochemical, single-readout assay that uses extracted gene-proteins in a cell-free assay. Measurements were taken 1 hour after chemical dosing in a 96-well plate.NVS_ENZ_hCHK1 is one of one assay component(s) measured or calculated from the NVS_ENZ_hCHK1 assay. It is designed to make measurements of enzyme activity, a form of enzyme reporter, as detected with fluorescence intensity signals by Fluorescence and electrophoretic mobility shift technology.Data from the assay component NVS_ENZ_hCHK1 was analyzed into 1 assay endpoint. This assay endpoint, NVS_ENZ_hCHK1, was analyzed in the positive analysis fitting direction relative to DMSO as the negative control and baseline of activity. Using a type of enzyme reporter, loss-of-signal activity can be used to understand changes in the enzymatic activity as they relate to the gene CHEK1. Furthermore, this assay endpoint can be referred to as a primary readout, because this assay has produced multiple assay endpoints where this one serves a enzymatic activity function. To generalize the intended target to other relatable targets, this assay endpoint is annotated to the kinase intended target family, where the subfamily is serine/threonine kinase. […]", "values": [
      {"compound": "N#Cc1c(Cl)c(Cl)c(Cl)c(C#N)c1Cl", "outcome": "inactive"}
    ]}
  ]
}
